± gives the standard deviation of the averaged measurements. Targets with the largest changes are over-represented here; the source holds about 6,500 in all.
Compound: Nc1ncnc2c1ncn2[C@@H]1O[C@H](COP(=O)(O)OP(=O)(O)OP(=O)(O)O)[C@@H](O)[C@H]1O [adenosine triphosphate]
Test: NP40-soluble protein abundance relative to vehicle (solubility fold change) (ratio); higher = more soluble protein in presence of ATP
In short: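 Across three independent experiments, values are fold changes against the detergent-processed vehicle for each replicate, based on vsn-normalised intensities. The samples were Jurkat crude lysate treated with eight concentrations (0.1 to 10 mM) for 10 min at room temperature and then 3 min at 37 °C. Lysate was solubilised with 0.8% NP40 and benzonase, ultracentrifuged, and the supernatant analysed by TMT-labelled LC-MS/MS.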

Sequence of UniProt O15169 (O15169 whole entry): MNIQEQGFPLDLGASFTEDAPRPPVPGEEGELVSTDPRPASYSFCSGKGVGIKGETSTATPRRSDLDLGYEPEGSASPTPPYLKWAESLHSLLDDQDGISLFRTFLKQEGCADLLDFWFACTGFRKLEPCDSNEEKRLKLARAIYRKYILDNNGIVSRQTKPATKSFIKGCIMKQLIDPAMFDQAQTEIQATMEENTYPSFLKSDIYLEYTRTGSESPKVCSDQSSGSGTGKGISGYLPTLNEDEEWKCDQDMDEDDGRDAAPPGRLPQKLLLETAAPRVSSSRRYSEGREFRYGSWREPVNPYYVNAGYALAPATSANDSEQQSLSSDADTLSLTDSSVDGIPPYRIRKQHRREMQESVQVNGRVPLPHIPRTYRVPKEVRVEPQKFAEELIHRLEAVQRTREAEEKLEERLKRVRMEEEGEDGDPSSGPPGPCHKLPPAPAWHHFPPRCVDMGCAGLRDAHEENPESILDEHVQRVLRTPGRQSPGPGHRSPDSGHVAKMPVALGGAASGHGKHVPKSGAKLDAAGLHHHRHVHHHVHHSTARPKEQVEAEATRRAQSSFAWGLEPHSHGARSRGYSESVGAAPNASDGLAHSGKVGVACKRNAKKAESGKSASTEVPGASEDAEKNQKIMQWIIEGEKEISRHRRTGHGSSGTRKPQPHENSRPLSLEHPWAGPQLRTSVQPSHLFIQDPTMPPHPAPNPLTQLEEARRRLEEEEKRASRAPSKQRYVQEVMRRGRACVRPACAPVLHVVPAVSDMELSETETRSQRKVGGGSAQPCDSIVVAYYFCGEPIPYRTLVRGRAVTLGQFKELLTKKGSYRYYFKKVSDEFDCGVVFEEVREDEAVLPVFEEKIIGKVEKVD
Sequence of UniProt O15504 (O15504 whole entry, one chain of several): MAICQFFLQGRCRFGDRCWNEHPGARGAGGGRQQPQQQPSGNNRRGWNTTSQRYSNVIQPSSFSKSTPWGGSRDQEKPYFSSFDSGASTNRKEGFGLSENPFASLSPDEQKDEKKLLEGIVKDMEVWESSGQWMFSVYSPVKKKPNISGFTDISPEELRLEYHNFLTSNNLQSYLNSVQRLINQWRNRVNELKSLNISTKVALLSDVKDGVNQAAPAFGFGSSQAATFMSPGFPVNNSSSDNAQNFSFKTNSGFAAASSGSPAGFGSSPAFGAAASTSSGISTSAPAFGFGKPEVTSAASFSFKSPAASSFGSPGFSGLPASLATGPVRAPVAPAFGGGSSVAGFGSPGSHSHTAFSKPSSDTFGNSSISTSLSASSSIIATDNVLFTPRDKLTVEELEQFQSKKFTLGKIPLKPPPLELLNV
Sequence of UniProt Q07955 (Q07955 whole entry, one chain of several): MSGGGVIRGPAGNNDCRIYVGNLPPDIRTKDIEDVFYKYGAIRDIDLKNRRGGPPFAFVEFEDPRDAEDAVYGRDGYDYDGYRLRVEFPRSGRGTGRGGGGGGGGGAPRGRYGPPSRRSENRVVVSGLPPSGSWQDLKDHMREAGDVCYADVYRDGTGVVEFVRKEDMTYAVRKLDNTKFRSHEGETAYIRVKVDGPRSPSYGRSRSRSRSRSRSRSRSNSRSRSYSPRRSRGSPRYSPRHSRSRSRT
Sequence of UniProt Q92993 (Q92993 whole entry, looked up, one chain of several): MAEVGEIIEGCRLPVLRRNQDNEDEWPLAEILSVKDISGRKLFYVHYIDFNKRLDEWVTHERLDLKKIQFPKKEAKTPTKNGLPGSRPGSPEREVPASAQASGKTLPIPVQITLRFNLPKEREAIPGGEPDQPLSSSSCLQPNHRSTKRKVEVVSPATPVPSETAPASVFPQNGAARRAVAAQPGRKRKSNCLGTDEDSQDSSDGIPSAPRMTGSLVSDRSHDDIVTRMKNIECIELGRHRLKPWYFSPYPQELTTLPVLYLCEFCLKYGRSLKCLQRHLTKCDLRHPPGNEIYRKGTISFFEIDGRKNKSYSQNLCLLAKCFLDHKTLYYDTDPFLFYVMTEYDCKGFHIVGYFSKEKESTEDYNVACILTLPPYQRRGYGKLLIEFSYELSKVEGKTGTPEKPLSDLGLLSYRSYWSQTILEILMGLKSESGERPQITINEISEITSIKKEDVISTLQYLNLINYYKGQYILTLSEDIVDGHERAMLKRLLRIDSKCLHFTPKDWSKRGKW
Sequence of UniProt O15047 (O15047 whole entry): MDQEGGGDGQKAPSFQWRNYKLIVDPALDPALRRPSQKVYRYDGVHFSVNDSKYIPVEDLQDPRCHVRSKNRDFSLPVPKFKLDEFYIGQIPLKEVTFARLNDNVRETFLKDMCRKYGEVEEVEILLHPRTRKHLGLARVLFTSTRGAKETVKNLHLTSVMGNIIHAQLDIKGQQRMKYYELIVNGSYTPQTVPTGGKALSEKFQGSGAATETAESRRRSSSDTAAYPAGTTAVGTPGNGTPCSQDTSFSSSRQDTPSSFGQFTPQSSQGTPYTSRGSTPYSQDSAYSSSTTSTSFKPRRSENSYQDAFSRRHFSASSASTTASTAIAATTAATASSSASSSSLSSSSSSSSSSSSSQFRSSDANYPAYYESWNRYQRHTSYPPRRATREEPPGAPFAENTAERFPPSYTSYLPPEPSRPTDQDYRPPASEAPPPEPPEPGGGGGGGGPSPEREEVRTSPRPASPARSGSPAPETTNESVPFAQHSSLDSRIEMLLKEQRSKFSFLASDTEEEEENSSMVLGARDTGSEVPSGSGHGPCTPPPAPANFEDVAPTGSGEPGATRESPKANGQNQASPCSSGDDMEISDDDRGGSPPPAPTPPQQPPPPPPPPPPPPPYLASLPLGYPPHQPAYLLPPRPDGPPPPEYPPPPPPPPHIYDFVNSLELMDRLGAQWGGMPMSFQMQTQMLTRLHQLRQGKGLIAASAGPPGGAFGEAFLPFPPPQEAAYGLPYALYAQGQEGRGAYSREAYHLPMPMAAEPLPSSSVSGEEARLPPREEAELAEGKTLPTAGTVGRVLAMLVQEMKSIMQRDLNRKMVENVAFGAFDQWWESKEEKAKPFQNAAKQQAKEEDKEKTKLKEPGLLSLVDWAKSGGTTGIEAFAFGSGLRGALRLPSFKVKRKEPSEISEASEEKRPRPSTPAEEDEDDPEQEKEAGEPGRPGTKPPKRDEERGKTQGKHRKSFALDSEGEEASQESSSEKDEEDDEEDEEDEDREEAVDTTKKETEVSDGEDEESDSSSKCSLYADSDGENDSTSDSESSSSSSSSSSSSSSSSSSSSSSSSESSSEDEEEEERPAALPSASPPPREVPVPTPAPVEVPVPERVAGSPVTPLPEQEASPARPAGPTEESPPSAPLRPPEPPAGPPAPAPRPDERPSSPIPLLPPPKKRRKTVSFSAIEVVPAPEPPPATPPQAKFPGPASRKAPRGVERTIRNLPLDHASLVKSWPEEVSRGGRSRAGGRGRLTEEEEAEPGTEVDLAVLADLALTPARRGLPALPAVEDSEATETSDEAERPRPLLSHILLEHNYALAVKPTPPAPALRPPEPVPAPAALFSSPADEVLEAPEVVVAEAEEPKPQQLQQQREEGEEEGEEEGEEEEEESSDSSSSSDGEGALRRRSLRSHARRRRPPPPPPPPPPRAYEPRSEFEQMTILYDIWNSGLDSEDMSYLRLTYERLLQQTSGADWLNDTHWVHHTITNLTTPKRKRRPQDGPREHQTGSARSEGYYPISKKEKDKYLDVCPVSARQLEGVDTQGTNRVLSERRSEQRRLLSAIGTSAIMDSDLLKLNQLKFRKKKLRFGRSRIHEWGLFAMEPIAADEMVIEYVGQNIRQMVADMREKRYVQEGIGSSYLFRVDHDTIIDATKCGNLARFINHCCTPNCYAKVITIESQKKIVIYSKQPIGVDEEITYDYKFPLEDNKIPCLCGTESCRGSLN
Sequence of UniProt Q8WYH8 (Q8WYH8 whole entry, one chain of several): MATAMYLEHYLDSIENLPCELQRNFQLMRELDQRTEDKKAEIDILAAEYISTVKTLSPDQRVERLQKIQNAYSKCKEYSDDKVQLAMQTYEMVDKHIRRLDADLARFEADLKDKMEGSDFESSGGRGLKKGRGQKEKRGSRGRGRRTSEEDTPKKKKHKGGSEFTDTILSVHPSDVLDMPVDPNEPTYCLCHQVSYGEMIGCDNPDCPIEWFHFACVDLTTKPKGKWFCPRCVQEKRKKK
Sequence of UniProt Q567U6 (Q567U6 whole entry, one chain of several): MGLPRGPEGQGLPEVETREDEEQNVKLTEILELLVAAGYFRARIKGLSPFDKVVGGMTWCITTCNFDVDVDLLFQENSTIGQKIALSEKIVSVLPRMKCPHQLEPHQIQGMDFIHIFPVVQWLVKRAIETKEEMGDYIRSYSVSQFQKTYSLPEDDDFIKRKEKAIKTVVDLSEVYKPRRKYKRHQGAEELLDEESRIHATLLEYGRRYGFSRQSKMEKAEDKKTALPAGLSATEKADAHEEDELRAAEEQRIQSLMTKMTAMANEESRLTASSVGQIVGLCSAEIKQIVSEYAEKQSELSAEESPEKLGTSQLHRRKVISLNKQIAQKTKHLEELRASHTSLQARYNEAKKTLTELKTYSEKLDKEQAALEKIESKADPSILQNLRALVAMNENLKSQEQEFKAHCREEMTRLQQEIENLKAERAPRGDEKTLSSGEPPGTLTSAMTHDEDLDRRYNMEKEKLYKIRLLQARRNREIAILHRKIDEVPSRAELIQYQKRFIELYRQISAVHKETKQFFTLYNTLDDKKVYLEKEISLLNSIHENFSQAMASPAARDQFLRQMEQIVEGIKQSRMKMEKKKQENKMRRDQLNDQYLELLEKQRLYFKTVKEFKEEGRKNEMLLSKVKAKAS
Sequence of UniProt P56556 (P56556 whole entry, one chain of several): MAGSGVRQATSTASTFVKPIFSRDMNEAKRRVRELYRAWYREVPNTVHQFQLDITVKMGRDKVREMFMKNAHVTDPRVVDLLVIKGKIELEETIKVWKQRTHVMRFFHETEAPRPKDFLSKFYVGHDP
Sequence of UniProt Q96MF7 (Q96MF7 whole entry, one chain of several): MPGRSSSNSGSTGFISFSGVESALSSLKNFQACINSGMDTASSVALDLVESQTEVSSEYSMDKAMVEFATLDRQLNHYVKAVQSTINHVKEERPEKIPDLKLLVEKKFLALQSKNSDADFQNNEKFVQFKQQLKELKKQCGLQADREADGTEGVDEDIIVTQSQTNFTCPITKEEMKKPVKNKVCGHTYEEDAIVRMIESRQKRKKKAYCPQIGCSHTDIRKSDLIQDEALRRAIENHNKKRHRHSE

Target	NP40-soluble protein abundance (concentration: 1mM)	NP40-soluble protein abundance (concentration: 2mM)	NP40-soluble protein abundance (concentration: 4mM)	NP40-soluble protein abundance (concentration: 6mM)	NP40-soluble protein abundance (concentration: 8mM)	NP40-soluble protein abundance (concentration: 10mM)
I3L448|Q5TC12 (UniProt Q5TC12)	0.982 ± 0.049	0.985 ± 0.028	0.983 ± 0.046	0.998 ± 0.04	0.96 ± 0.04	0.952 ± 0.022
UniProt O43865	0.982 ± 0.1	0.965 ± 0.063	0.963 ± 0.076	0.973 ± 0.1	0.96 ± 0.081	0.969 ± 0.043
SETD1A (UniProt O15047)	0.962 ± 0.038	0.97 ± 0.018	0.979 ± 0.022	0.997 ± 0.044	0.969 ± 0.049	0.997 ± 0.046
H0YNP8|Q99081-3|Q99081 (UniProt Q99081)	0.923 ± 0.056	0.935 ± 0.039	0.915 ± 0.041	0.938 ± 0.027	0.916 ± 0.018	0.921 ± 0.046
J3KTL2|Q07955 (UniProt Q07955)	1.41 ± 0.16	1.53 ± 0.14	1.7 ± 0.11	1.93 ± 0.19	1.89 ± 0.097	1.98 ± 0.093
B7ZBA0|Q8NI27 (UniProt Q8NI27)	1.52 ± 0.091	1.62 ± 0.074	1.89 ± 0.076	2.09 ± 0.2	2.4 ± 0.17	2.4 ± 0.21
A0A0A0MRR7|P09234 (UniProt P09234)	1.34 ± 0.087	1.39 ± 0.078	1.56 ± 0.062	1.87 ± 0.2	1.83 ± 0.041	1.84 ± 0.1
A0A0C4DGS0|P56556 (UniProt P56556)	0.969 ± 0.066	0.922 ± 0.055	0.901 ± 0.046	0.875 ± 0.066	0.926 ± 0.053	0.909 ± 0.031
UniProt O15169|O15169-2	1.05 ± 0.17	0.887 ± 0.14	0.982 ± 0.19	1.07 ± 0.18	1 ± 0.047	1.15 ± 0.21
E9PJA7|Q9NYF8|Q9NYF8-2|Q9NYF8-3 (UniProt Q9NYF8)	1.31 ± 0.092	1.41 ± 0.056	1.54 ± 0.086	1.7 ± 0.11	1.65 ± 0.07	1.7 ± 0.06
A0A0A0MSK4|Q86YR5|Q86YR5-4 (UniProt Q86YR5)	0.972 ± 0.037	0.99 ± 0.074	0.9991 ± 0.0089	1.018 ± 0.0076	0.96 ± 0.021	0.981 ± 0.05
D6REA1|Q9H173|D6RIU8 (UniProt Q9H173)	0.922 ± 0.083	0.938 ± 0.046	0.92 ± 0.083	0.929 ± 0.11	0.917 ± 0.063	0.8663 ± 0.0052
G3XAG1|Q96ME7|Q96ME7-3 (UniProt Q96ME7)	1.34 ± 0.038	1.407 ± 0.0052	1.58 ± 0.019	1.71 ± 0.061	1.88 ± 0.046	2.06 ± 0.081
TRIM38 (UniProt O00635)	0.949 ± 0.053	1 ± 0.018	0.988 ± 0.041	0.955 ± 0.046	0.986 ± 0.034	0.993 ± 0.045
B4DT96|C9JYA1|O15504|O15504-2 (UniProt O15504)	0.985 ± 0.095	1.21 ± 0.19	1.29 ± 0.17	1.43 ± 0.42	1.42 ± 0.26	1.77 ± 0.49
E9PLK3|P55786 (UniProt P55786)	1.02 ± 0.12	0.997 ± 0.09	0.976 ± 0.065	0.927 ± 0.13	0.999 ± 0.073	0.974 ± 0.057
G3V0I5|P49821|P49821-2 (UniProt P49821)	0.986 ± 0.025	0.96 ± 0.02	0.944 ± 0.033	0.94 ± 0.056	0.962 ± 0.052	0.953 ± 0.046
C9JKQ2|O43676 (UniProt O43676)	0.921 ± 0.053	0.903 ± 0.08	0.867 ± 0.032	0.908 ± 0.048	0.862 ± 0.04	0.868 ± 0.042
F8W9X7|Q567U6 (UniProt Q567U6)	0.974 ± 0.012	0.962 ± 0.017	0.959 ± 0.024	0.935 ± 0.015	0.951 ± 0.016	0.943 ± 0.028
UniProt O15379|O15379-2	1 ± 0.019	0.9928 ± 0.0062	0.985 ± 0.04	0.994 ± 0.053	1.04 ± 0.044	1.03 ± 0.065
UniProt O14776|O14776-2	0.972 ± 0.011	0.9735 ± 0.0036	0.959 ± 0.024	1.03 ± 0.021	1.01 ± 0.024	1.02 ± 0.013
F5H527|Q76I76 (UniProt Q76I76)	0.984 ± 0.012	1 ± 0.016	0.993 ± 0.03	0.997 ± 0.013	0.978 ± 0.037	0.995 ± 0.062
C9J381|P20839|P20839-2|P20839-3|P20839-4|P20839-5|P20839-6|P20839-7 (UniProt P20839)	0.999 ± 0.049	0.9672 ± 0.0062	0.933 ± 0.018	0.695 ± 0.051	0.61 ± 0.018	0.581 ± 0.033
E9PEN0|Q8WYH8|Q8WYH8-2 (UniProt Q8WYH8)	1.15 ± 0.2	1.3 ± 0.29	1.36 ± 0.18	1.5 ± 0.16	1.85 ± 0.6	1.86 ± 0.39
H0YLE6|Q9NWH9|H0YNF3 (UniProt Q9NWH9)	0.961 ± 0.054	0.988 ± 0.027	0.993 ± 0.038	1.11 ± 0.059	1.08 ± 0.032	1.13 ± 0.033
E7EX59|E9PDR0|P05166|P05166-2|E7EUY3 (UniProt P05166)	0.992 ± 0.049	0.971 ± 0.02	0.968 ± 0.012	0.973 ± 0.046	0.998 ± 0.033	0.979 ± 0.03
E5RFJ1|Q96MF7 (UniProt Q96MF7)	1.04 ± 0.053	1.04 ± 0.012	1.03 ± 0.017	1.09 ± 0.036	1.01 ± 0.018	1 ± 0.034
B4DZG1|Q9Y483-3|Q9Y483 (UniProt Q9Y483)	1.19 ± 0.023	1.25 ± 0.027	1.36 ± 0.057	1.41 ± 0.082	1.5 ± 0.032	1.56 ± 0.049
SPTLC1 (UniProt O15269)	0.993 ± 0.026	0.998 ± 0.032	0.997 ± 0.027	0.93 ± 0.096	0.998 ± 0.024	1 ± 0.049
E9PJI1|Q92993-3|Q92993-4|Q92993|Q92993-2 (UniProt Q92993)	1.06 ± 0.12	0.959 ± 0.11	1.13 ± 0.17	1.1 ± 0.19	1.06 ± 0.21	1.13 ± 0.1

From the supplement of paper PMC6411743
